These results are taken from ChEMBL document CHEMBL4513216, “Probing the Open Global Health Chemical Diversity Library for Multistage-Active Starting Points for Next-Generation Antimalarials” (ACS Infect Dis, 2020).

In all, about 65,000 compounds went through this assay and about 2,100 (3.2%) showed an effect of 50% or more. The median lay at about -52%. This is one part of a sample in which strong results are shown more often than they occur.

The subject of the assay is Plasmodium falciparum. Kind of assay: Screen against P. falciparum Asexual Blood Stage (ABS), at 5uM. It is filed as functional, Dd2. The conditions noted are these: tested at 5 uM.
As to `COc1ncccc1CN1C[C@@H]2OCCN(CCN(C)C)[C@@H]2C1`, the INHIBITION was -3.36%. With `CC(C)[C@H](CO)Nc1nccc(-c2c[nH]nc2-c2ccncc2)n1` the figure was 83.9%; with `CCOCC(O)CN1CCN(C(=O)Cc2ccccc2C)CC1` (centres undefined), -143%. For `COCCN1CCCC12CCN(c1ncccn1)CC2` the value was -0.324%; for `Cc1cnn(CCCNCc2csc(COc3ccccc3)n2)c1`, 70.9%.

Consider `COCC1CC2(CCN(CC3CC3)CC2)CN1Cc1ccccn1` (centres undefined), for which the INHIBITION amounted to 42.4%. As for `COCc1cncc2c1CCN(Cc1cccs1)C2`, the INHIBITION is -1.55%.

Regarding `Cc1ccnc(NC(=O)c2[nH]nc(C(C)C)c2Br)c1`, the INHIBITION is reported as 73.7%.

Consider `CCOCCN(C)C(=O)Nc1cccc2c1CCN(CC)C2`, for which the INHIBITION is -88.7%. As to `Cc1nc(CN2C[C@@H]3OCCN(c4ncc(F)cn4)[C@@H]3C2)cs1`, the INHIBITION is recorded as 52%. With `CS(=O)(=O)N1CCO[C@@H]2CN(Cc3ccncc3)C[C@@H]2C1` the figure was -25.9%. With `N#Cc1ccc(N2CCC(OC3CCOCC3)CC2)cc1Cl` the figure was -184%; with `CO[C@@H]1CCN(S(=O)(=O)c2cccnc2)[C@@H]2CN(CC3CC3)C[C@@H]21`, -23.6%; with `Cc1ccc(CN2CCC3(CCN(S(=O)(=O)c4ccccc4)C3)C2)o1` (centres undefined), 79.6%. With `COCCN(Cc1ccccc1Cl)c1nc(CCN)nc2ccccc12` the figure was 89.5%; with `Cc1ccc(NC(=O)N2CCC(CO)(Nc3ccccc3)CC2)cc1`, -31.275%; with `CCn1ccnc1CN(C)C1CCCN(Cc2ccccc2F)C1` (centres undefined), 70.4%. In the case of `Cc1nc(COC[C@@H]2CC[C@H]3NCC[C@H]3O2)cs1`, the INHIBITION was -46.5%. As to `c1cncc(OC[C@]23COC[C@H]2CN(Cc2ccsc2)C3)c1`, the INHIBITION is listed as 20.3%. With `Cc1ccnc(NCCNC(=O)C2CC3(CCNCC3)CN2C)c1` (centres undefined) the figure was -81.4%; with `C[C@@H]1CN(Cc2ccco2)CCN1C(=O)Cc1ccccc1F`, -154%.

On to `Nc1nc(N)c2c(n1)OC1(COCCN(Cc3nccs3)C1)C2` (centres undefined), for which the INHIBITION is -134%.

As for `COCCNc1nc2c(c(NCCc3cccs3)n1)CCNCC2`, the INHIBITION is 81.9%.

With `COc1ccccc1CNCc1nn(-c2ccccc2)c2c1CCC2`, the INHIBITION is given as 81.6%. Take `c1ccc(O[C@@H]2CC[C@H]3[C@H]2OCCN3Cc2ccsc2)nc1`: the INHIBITION is given as -77.6%. For `O=C(c1[nH]nc(C2CC2)c1Cl)N1CCN(S(=O)(=O)c2ccccc2)CC1`, the INHIBITION came out at 75.8%. On to `CN1CCN(S(=O)(=O)c2ccccc2)Cc2cccnc21`, for which the INHIBITION is recorded as -41.3%.

Regarding `O=C(NCc1ccccn1)[C@]12COC[C@H]1CN(C1CCC1)C2`, the INHIBITION is -26.3%. For `N#Cc1ccc(NCCc2n[nH]c(=O)[nH]2)cc1Cl` the value was -36.1%.
